Experimental findings from PubChem BioAssay (EPA / NIEHS) are described below.

Records with an inconclusive call do not appear. Activity calls are given as the source filed them. Rule for the calls: active = hit-call score of the fitted dose curve at least 0.9, where 1 is the maximum; inconclusive = response in the unintended direction; inactive = score below 0.9.

The first assay in a line: ATG_M_19_TRANS: Attagene TRANS-FACTORIAL HepG2 Assay for M19 Transcription Factor (Internal Marker) (AID 2282974). Conditions: HepG2 Attagene TRANS-FACTORIAL M19 internal marker reporter. Put shortly: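 Gain-of-signal in reporter mRNA, relative to DMSO, was scored from capillary electrophoresis fluorescence. HepG2 cells carried transiently transfected multiple reporter transcription units and were incubated with test chemicals for 24 h.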
For the molecule `O=C(O)C(F)(F)C(F)(F)C(F)(F)C(F)(F)F`, the result was inactive.

With `O=S(=O)(O)C(F)(F)C(F)(F)C(F)(F)C(F)(F)C(F)(F)C(F)(F)C(F)(F)F`, the result was inactive.

For `FC(F)(F)C(F)(F)C(F)(F)N(C(F)(F)C(F)(F)C(F)(F)F)C(F)(F)C(F)(F)C(F)(F)F`, the molecule was classed as inactive.

Turning to `CC(C)c1ccccc1N`, the result was inactive.

Consider `[Co]`, for which the result was inactive.

Regarding `COC(=O)C1CCC(C(=O)OC)CC1` (centres undefined), the outcome was inactive.

Regarding `FC(F)(F)C(F)(F)C(F)(F)C(F)(F)C(F)(F)C(F)(F)C(F)(F)Br`, the call was inactive.

Take `CCCCCCOC(=O)c1ccccc1`: the outcome was inactive.

`FC(F)(F)C(F)(F)C(F)(F)C(F)(F)C(F)(F)C(F)(F)C(F)(F)C(F)(F)CCS`: the outcome was inactive.

For `O=P(O)(O)OCCC(F)(F)C(F)(F)C(F)(F)C(F)(F)C(F)(F)C(F)(F)F`, the result was inactive.

Consider `CC(C)(C)C(=O)CC(=O)C(F)(F)C(F)(F)C(F)(F)F`, for which the molecule was called inactive.

Take `O=C(O)C(F)(F)C(F)(F)C(F)(F)F`: the molecule was called inactive.

Take `OCCCC(F)(F)C(F)(F)C(F)(F)F`: the result was inactive.

With `FC(F)(F)C(F)(F)C(F)(F)C(F)(F)C(F)(F)CCI`, the molecule was classed as inactive.

Turning to `COC(OC(C)=O)c1ccccc1` (centres undefined), the outcome was inactive.

For `O=C(CC(=O)C(F)(F)C(F)(F)F)C(F)(F)F`, the result was inactive.

For `O=C(O)C(F)(F)C(F)(F)C(F)(F)C(F)(F)C(F)(F)C(F)(F)C(F)(F)C(F)(F)Cl`, the call was inactive.

As to `CCCCCC=O`, the call was inactive.

Regarding `c1ccc(B(c2ccccc2)c2ccccc2)cc1`, the molecule was called inactive.

As for `CC(CCl)OP(=O)(OC(C)CCl)OC(C)CCl` (centres undefined), the outcome was inactive.

Another assay is described as follows: ATG_GAL4_TRANS: Attagene TRANS-FACTORIAL HepG2 Assay for GAL4 (Internal Marker) (AID 2282976). Conditions: HepG2 Attagene TRANS GAL4 internal marker reporter. In a few lines:
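RT-PCR/capillary electrophoresis readout of reporter mRNA. HepG2, transient MRTU transfection (GAL4-UAS reporters), 24 h compound exposure. Background-control endpoint, positive direction vs DMSO baseline.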
As to `O=C(O)C(F)(F)C(F)(F)C(F)(F)C(F)(F)F`, the outcome was inactive.

With `O=C(O)C(F)(F)C(F)(F)OC(F)(F)F`, the outcome was inactive.

Consider `O=S(=O)(O)C(F)(F)C(F)(F)C(F)(F)C(F)(F)C(F)(F)C(F)(F)C(F)(F)F`, for which the molecule was classed as inactive.

Consider `FC(F)(F)C(F)(F)C(F)(F)N(C(F)(F)C(F)(F)C(F)(F)F)C(F)(F)C(F)(F)C(F)(F)F`, for which the molecule was classed as inactive.

As for `CC(C)c1ccccc1N`, the outcome was inactive.

Consider `[Co]`, for which the molecule was called inactive.

On to `FC(F)(F)C(F)(F)C(F)(F)C(F)(F)C(F)(F)C(F)(F)C(F)(F)Br`, for which the outcome was inactive.

Take `CC/C=C\CCOC(C)=O`: the call was inactive.

For `FC(F)(F)C(F)(F)C(F)(F)C(F)(F)C(F)(F)C(F)(F)C(F)(F)C(F)(F)CCS`, the call was inactive.

Consider `O=C(O)C(F)(F)C(F)(F)C(F)(F)C(F)(F)C(F)(F)C(F)(F)C(F)(F)C(F)(F)C(F)(F)C(F)(F)C(F)(F)C(F)(F)C(F)(F)F`, for which the molecule was called inactive.

For `O=P(O)(O)OCCC(F)(F)C(F)(F)C(F)(F)C(F)(F)C(F)(F)C(F)(F)F`, the result was inactive.

Take `O=C(O)C(F)(F)C(F)(F)C(F)(F)F`: the outcome was inactive.

Regarding `NC(=O)C(F)(F)C(F)(F)C(F)(F)C(F)(F)F`, the result was inactive.

Turning to `OCCCC(F)(F)C(F)(F)C(F)(F)F`, the result was inactive.

In the case of `O=C(CC(=O)C(F)(F)C(F)(F)F)C(F)(F)F`, the outcome was inactive.

Regarding `FC(F)(F)C(F)(F)C(F)(F)C(F)(F)C(F)(F)C(F)(F)CCS`, the outcome was inactive.

In the case of `O=C(O)C(F)(F)C(F)(F)C(F)(F)C(F)(F)C(F)(F)C(F)(F)C(F)(F)C(F)(F)C(F)(F)C(F)F`, the molecule was called inactive.

As for `CCCCCC=O`, the call was inactive.

For the molecule `c1ccc(B(c2ccccc2)c2ccccc2)cc1`, the outcome was inactive.
